The panel holds about 83,000 compounds, 20% with a hit somewhere; the sample as a whole holds those more often.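 Interpretation: 100, growth as untreated; towards 0, rising growth inhibition; 0, no net growth; 0 to -100, cell death. Compounds scoring below 10 were considered active.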 Values without a mark were called inactive. Calls of active or inactive are those of the source.

Here are results for 40 compounds from PubChem BioAssay (NCI).

The subject of the assay is HL-60(TB) leukemia. The assay can be described thus: NCI-60 one-dose screen, 48 h (100 = growth as untreated, 0 = no growth, -100 = all killed). To be noted: 10 µM unless noted.
In the case of `C=CN(C(=O)N1CCN(c2cc3c(cc2F)c(=O)c(C(=O)O)cn3C2CC2)CC1)c1nc(-c2ccc(OC)cc2)cs1`, the growth was -22.9% (active).

Consider `CC(CN1CCCCC1)C(=O)c1ccccc1` (stereo not given), for which the growth is 103%.

Consider `NS(=O)(=O)c1ccc(CCn2c(SCC(=O)N/N=C/c3ccccc3O)nc3ccccc3c2=O)cc1`, for which the growth was -25.5% (active).

With `O=[N+]([O-])c1cc(S(=O)(=O)Nc2ccccc2)ccc1Cl`, the growth is 71.3%.

For `N#Cc1ccc(O)c(C2=NCC(c3ccc(-c4ccccc4)cc3)O2)c1` (stereo not given), the growth is -17.3% (active).

Regarding `CCCCCCCNC(=O)CCCNc1ncnc2c1ncn2-c1cccc(C(C)O)c1` (stereo not given), the growth is 24%.

Take `c1cnc2ccc3ncccc3c2c1`: the growth was 98.9%.

Consider `CC(=O)Nc1cscc1NC(C)=O`, for which the growth is 96.7%.

As to `CCCOc1cc2ccccc2cc1C(=O)Nc1nc(N)c2c(ccc3nccc32)[nH]1`, the growth was -56.3% (active).

Regarding `C=CCn1c(SCC(=O)Nc2ccc(C(=O)/C=C/c3cc(OC)c(OC)c(OC)c3)cc2)nnc1-c1cc(OC)c(OC)c(OC)c1`, the growth is 16.5%.

Consider `Brc1ccc(-c2nn(-c3ccccc3)cc2-c2nn[nH]n2)s1`, for which the growth is 103%.

As to `O=C(O)COc1ccc(F)cc1`, the growth is 94.2%.

Regarding `Clc1ccc2nc(-c3ccc(-c4ccc(/C=N/NC5=NCCN5)cc4)s3)cn2c1`, the growth was 98.1%.

`COC(=O)C1(C)COP(=O)(Nc2ccc(OC)cc2)OC1` (stereo not given): the growth is 94.7%.

In the case of `C/C(=N\OC(=O)Nc1ccccc1)c1ccccc1`, the growth is 119%.

As to `Cc1ccc(C(=O)CC(=O)C(F)(F)C(F)(F)C(F)(F)F)s1`, the growth was 101%.

As to `Cc1cc(N/N=C/c2nc(-c3ccccc3)oc2C)c2cc(Cl)ccc2n1`, the growth was -37.4% (active).

Regarding `COc1ccc(/C(C)=C(\c2ccc(OCCN3CCCCCC3)cc2)c2ccc(OC(=O)C3CCCCC3)cc2)cc1`, the growth was -41.1% (active).

With `Cc1cc(NC(=O)c2ccccc2)c(Cl)cc1N`, the growth is 54.7%.

Take `O=c1cc(-c2ccc3c(c2)OCCO3)oc2cc(Cl)ccc12`: the growth was 110%.

As for `NC(=O)Nc1ccc2ncnc(Nc3cccc(O)c3)c2c1`, the growth is 105%.

Turning to `CCc1ccc(CNCC(O)c2ccccc2)cc1` (stereo not given), the growth is 95.7%.

Regarding `COC(=O)[C@]12CC[C@@H](C)[C@H](C)[C@@H]1C1=CC[C@@H]3[C@@]4(C)C[C@@H](O)[C@H](O)[C@@](C)(CO)C4=CC[C@@]3(C)[C@]1(C)CC2`, the growth is -28% (active).

Turning to `C/C=C(/C)C(=O)OC1C=C(CO)C(=O)C(OC(=O)/C(C)=C\C)C1C(C)C` (stereo not given), the growth is -32% (active).

For the compound `CSc1nc2c(c(=O)[nH]1)N=C1c3ccccc3C(=O)C1C(c1ccc(F)cc1)N2` (stereo not given), the growth is 91.4%.

For `CN(C)CCCN1c2ccccc2CCc2ccccc21`, the growth was 91.4%.

`c1ccc2c(c1)Oc1ccccc1C2C1c2ccccc2Oc2ccccc21`: the growth is 99.4%.

With `CC1=C2[C@@H](CC1)[C@]1(C)O[C@@](C(C)C)(C[C@H]1OC(=O)[C@H](C)O)[C@H]2OC(=O)/C=C/c1ccccc1`, the growth is 89.1%.

As for `O=C1NC(=S)NC(=O)C1=Cc1cn(Cc2ccccn2)c2ccccc12`, the growth is 32.5%.

As for `Cc1cccc(/C=C2\N=C(c3ccccc3)N(c3ccc(S(N)(=O)=O)cc3)C2=O)c1`, the growth was 92.7%.

Consider `CC(C)c1ccc(C(=O)Nc2nc3ccc(O)cc3s2)cc1`, for which the growth is 14.4%.

As to `Cc1cc(N2CCOCC2)nc(N(CCNc2ccnc3cc(Cl)ccc23)Cc2cccs2)n1`, the growth was -63.2% (active).

Turning to `COc1ccc(S(=O)(=O)N(C(C)=O)c2ccccc2/C=C/c2cc[n+]([O-])cc2)cc1`, the growth is -27.6% (active).

Take `CCCCCCCCCCCCCCCCN=C(CC(=O)O)C(=O)O`: the growth was 72.6%.

Take `O=C(CN1CCNCC1)N1CCOCC1`: the growth is 68.5%.

Consider `COc1ccc(C(=O)/C=C/c2ccc(OCc3ccccc3)c(OC)c2)cc1OC`, for which the growth is 48.8%.

Turning to `C/C(Cc1ccc(Cl)cc1)=C(\c1ccc(OCCN2CCCCCC2)cc1)c1ccc(OC(=O)Cc2ccccc2)cc1`, the growth was 15.8%.

For the compound `CCOCC[P+](c1ccccc1)(c1ccccc1)c1ccccc1`, the growth was 11.7%.

Take `COc1ccc(-c2nc(-c3nc4cc(Cl)c(Cl)cc4[nH]3)c3ccccn23)cc1`: the growth is 99.9%.

Take `COc1cc(C2CC(c3ccc(C)cc3)=NN2C=O)ccc1Oc1nc2c(c(=O)n(C)c(=O)n2C)n1C` (stereo not given): the growth was 111%.
